Outcome data for 19 molecules are collected here from PubChem BioAssay AID720594 (Broad Institute, 2013).

Entries with a potency or affinity are not part of this list. Activity calls are given as the source filed them.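 The calls were made as follows: active = falling ATP light signal with a fitted half-maximal concentration at most twice the highest valid tested dose; inconclusive = flat fit with moderate signal loss, or poor fit; inactive = the rest.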

A short description of this assay: ATP-based viability loss in HepG2 cells – cell-based, CellTiter-Glo luminescence, dry powder, set 3, cytotoxicity control, dose response (AID 720594). As to conditions: 72 h; series mostly up to 26 µM. (In ATP-based viability assays light output follows the ATP content of the culture.)
Turning to `O=C(CSc1n[nH]c(-c2ccccn2)n1)Nc1ccc(Cl)cc1`, the outcome was inactive.

As to `COC(=O)c1ccc(NC(=O)CSc2ccc(-c3ccccn3)nn2)cc1`, the call was inactive.

Turning to `CCc1cc2c(=O)[nH]c(-c3ccccn3)nc2s1`, the result was inactive.

In the case of `COC(=O)Cc1cc(=O)n(-c2nc3ccccc3[nH]2)[nH]1`, the result was inactive.

For `CC(C)CC(=O)NC(c1cccs1)c1ccc2cccnc2c1O` (centres undefined), the molecule was classed as inactive.

As for `CC(C)Cc1nnc(NC(=O)c2cccc(S(=O)(=O)N3CCOCC3)c2)s1`, the outcome was inactive.

On to `O=C(CSc1ccc(-c2ccccn2)nn1)Nc1ccccc1`, for which the result was inactive.

In the case of `Cc1ccc(C(=O)Nc2nc(-c3ccccn3)cs2)cc1S(=O)(=O)N1CCOCC1`, the result was inactive.

Turning to `O=C(CSc1ccc(-c2ccccn2)nn1)N1CCCC1`, the molecule was classed as inactive.

`O=C(Nc1nnc(-c2ccc(F)cc2)o1)c1ccc(S(=O)(=O)N2CCCCC2)cc1`: the molecule was classed as inactive.

For `O=C(CSc1ccc(-c2ccccn2)nn1)NC1CCCCC1`, the result was inactive.

As to `Nc1nc(-c2ccccn2)nc(N)c1Cc1ccc(Cl)cc1Cl`, the molecule was called inactive.

Take `CC1CCN(S(=O)(=O)c2ccc(C(=O)Nc3nnc(-c4ccccn4)o3)cc2)CC1`: the outcome was inactive.

With `CC1CCN(S(=O)(=O)c2ccc(C(=O)Nc3nnc(-c4ccco4)o3)cc2)CC1`, the call was inactive.

On to `O=C(Cc1ccccc1)NC(c1ccco1)c1ccc2cccnc2c1O` (centres undefined), for which the molecule was called inactive.

Take `Cc1ccc(S(=O)(=O)CCc2nnc(NC(=O)c3ccccc3)s2)cc1`: the outcome was inactive.

On to `O=C(Nc1nc(-c2ccccn2)cs1)c1ccco1`, for which the molecule was classed as inactive.

Take `CCCCC(=O)NC(c1ccco1)c1ccc2cccnc2c1O` (centres undefined): the result was inactive.

As to `O=C(Nc1nc(-c2ccncc2)cs1)c1cccc(S(=O)(=O)N2CCOCC2)c1`, the molecule was called inactive.
